Most compounds without a hit are left out; they make up all but 2.3% or so of the library.
Mcl1 Noxa PPI – Mcl-1/Noxa interaction inhibition; TR-FRET Mcl-1/Noxa peptide binding, 2 h; inhibition, % at 21.7 µM; Q07820; 220,000 tested, 1.5% active;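 active = compounds that cut the protein-peptide binding signal by more than 50% relative to plate controls in a single-dose test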;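 also: His-tagged Mcl-1 with rhodamine Noxa BH3 peptide and terbium anti-His antibody; 0% = Mcl-1 plus Noxa peptide wells and 100% = peptide-only wells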
GLD-1 RNA inh – GLD-1-TGE RNA interaction inhibition (C. elegans). AID 2280. inhibition, % at 5.96 µM. purified GLD-1 + fluorescein TGE RNA, fluorescence polarization. 320,000 tested, 0.44% active;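 active = percent inhibition above a per-plate cutoff, the plate mean of test compounds plus 3 SD, cut at about 30% in these data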;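 also: 0% = DMSO wells with GLD-1 and probe and 100% = wells lacking GLD-1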
Target sequence (Q17339 whole entry, looked up): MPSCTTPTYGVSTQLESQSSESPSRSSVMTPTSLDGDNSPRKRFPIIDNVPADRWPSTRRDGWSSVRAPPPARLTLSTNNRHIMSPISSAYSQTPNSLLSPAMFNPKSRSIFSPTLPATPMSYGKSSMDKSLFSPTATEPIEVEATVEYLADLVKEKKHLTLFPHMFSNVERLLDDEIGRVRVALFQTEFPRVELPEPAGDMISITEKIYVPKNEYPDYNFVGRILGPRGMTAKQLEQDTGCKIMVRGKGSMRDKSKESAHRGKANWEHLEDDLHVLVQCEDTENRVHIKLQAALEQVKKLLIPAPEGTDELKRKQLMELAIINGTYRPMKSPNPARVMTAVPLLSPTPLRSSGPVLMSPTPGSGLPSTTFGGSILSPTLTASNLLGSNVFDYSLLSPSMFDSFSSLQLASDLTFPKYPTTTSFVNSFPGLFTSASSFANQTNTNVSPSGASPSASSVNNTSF
Bcl-xL primary – blocks human Bcl-xL binding to Bim BH3 peptide; GST-Bcl-xL / FITC-Bim BH3 peptide fluorescence polarization; 320,000 tested, 0.7% active; inhibition, % at 10.9 µM;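 active = inhibition above the mean of all tested compounds plus 3 SD, cutoff set per campaign, cut at about 30% in these data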;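 also: 0% = DMSO wells and 100% = unlabeled Bim-BH3 peptide competitor; inhibitors lower millipolarization by displacing the labeled peptide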
Target sequence (Q07817 whole entry, looked up): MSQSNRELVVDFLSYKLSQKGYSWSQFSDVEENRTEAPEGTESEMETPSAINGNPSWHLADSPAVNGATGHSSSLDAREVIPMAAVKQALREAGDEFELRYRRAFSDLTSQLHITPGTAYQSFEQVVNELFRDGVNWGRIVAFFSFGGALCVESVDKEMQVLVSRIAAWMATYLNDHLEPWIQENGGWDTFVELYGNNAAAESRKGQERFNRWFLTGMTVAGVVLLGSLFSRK
Mcl-1 Bim block – human Bim-Mcl-1 interaction inhibition; Q07820; Bead-based flow cytometry, Bim peptide-Mcl-1 binding; inhibition, % at 10 µM; 190,000 tested, 0.1% active; in the data active = inhibition above about 40%;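 also: 0% = no compound tracer wells and 100% = peptide blocker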
MCL1-BIM inh – inhibitors of human MCL1 binding to BIM-BH3 peptide; 320,000 tested, 0.68% active; AID 2057; Q07820; GST-MCL1 / FITC-Bim-BH3 fluorescence polarization; inhibition, % at 10.9 µM;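 active = inhibition above the mean inhibition of all tested compounds plus 3 SD, set per campaign, cut at about 40% in these data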;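 also: 0% = DMSO wells and 100% = unlabeled Bim-BH3 peptide control; higher means more loss of mP so more displacement of Bim peptide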
Mcl1-Bid inh – disrupts binding of human Mcl-1 to Bid peptide | TR-FRET Mcl-1/Bid-Dy647 peptide binding, 1536-well | Q07820 | 220,000 tested, 0.97% active | inhibition, % at 21.7 µM;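 active = compounds that cut the binding signal by more than half at the single screening dose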;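 also: His-tagged Mcl-1 with europium anti-His antibody binding Bid BH3 peptide; 0% = Mcl-1 plus peptide wells and 100% = peptide-only wells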
Starred values were filed as active, the others as inactive; / = no result given.

SMILES | Mcl1 Noxa PPI | GLD-1 RNA inh | Bcl-xL primary | Mcl-1 Bim block | MCL1-BIM inh | Mcl1-Bid inh
CCNc1ccc2c(Cl)cc(=O)oc2c1 | 1 | -2 | 0 | -1 | -8 | 97*
COc1ccc2c(c1)O/C(=C\c1ccco1)C2=O | 7 | 0 | 7 | / | 10 | -21
COc1ccc(NC(=O)c2sc3nc(C)cc(C)c3c2N)cc1 | / | 9 | 1 | / | -2 | /
O=C(NCc1cccnc1)c1ccc(S(=O)(=O)N2CCCCC2)cc1 | 24 | 2 | 3 | 0 | 1 | 9
CSc1nc2c(c(=O)[nH]1)C(c1cccs1)C1=C(CCCC1=O)N2 (stereo unspecified) | 7 | 1 | 0 | -4 | 9 | -42
CC(NC(=O)NC1CCCCC1)C(c1cccs1)N1CCN(c2ccccc2)CC1 (stereo unspecified) | -7 | 2 | 0 | 0 | 0 | 92*
COc1cc(OC)cc(C(=O)Nc2cc(-c3cn4cccnc4n3)ccc2C)c1 | 19 | -7 | 4 | -1 | -3 | -8
N#C/C(=C\C=C\c1ccccc1[N+](=O)[O-])C(=O)NC1CCCCC1 | 13 | -3 | 5 | -6 | 5 | 1
COc1cccc(Nc2nc(-c3sc(NC(=O)c4ccccc4)nc3C)cs2)c1 | 20 | 1 | -1 | -5 | -11 | -43
O=c1c(O)c(-c2ccccc2)oc2cc(O)cc(O)c12 | / | 6 | / | / | / | /
CCOc1ccccc1NC(=O)/C=C/C(N)=O | 98* | 11 | 5 | -4 | 2 | 17
O=C(CN1C(=O)NC2(CCc3ccccc3C2)C1=O)Nc1ccc(F)cc1 (stereo unspecified) | -12 | 3 | 4 | -8 | 3 | 88*
CC(C)c1ccc(C(N)=S)cc1 | 68* | -1 | 13 | 0 | 8 | -31
C=CCn1c(N2CCCCCC2)nc2c1c(=O)n(C)c(=O)n2C | 98* | 8 | 5 | 0 | 6 | 41
CC(=O)Sc1nc(-c2ccccc2)[nH]c1S(=O)(=O)c1ccc(C)cc1 | 70* | 4 | -2 | -2 | -12 | -53
O=C(CC1CCCC1)Nc1cc(S(=O)(=O)N2CCOCC2)ccc1O | / | 1 | 5 | / | -1 | /
Cc1cccc(NC(=O)C2CC(O)CN2C(=O)Oc2ccccc2)c1 (stereo unspecified) | / | 4 | 1 | / | 7 | /
COC(=O)c1ccc2c(=O)n(CCCCCC(=O)NCc3ccc4c(c3)OCO4)c(=O)[nH]c2c1 | -32 | 4 | 6 | 4 | 3 | 56*
COc1cccc(/C=N/NC(=O)c2cc3c(OC)cccc3[nH]2)c1O | 59* | -24 | -4 | -4 | -5 | -36
CC1(OC(=O)c2ccco2)C(=O)C=C2C=C(c3ccsc3)OC=C2C1=O (stereo unspecified) | / | 24 | 14 | / | 31 | /
COc1ccc(S(=O)(=O)c2c(O)cc(C)c(NS(=O)(=O)c3ccccc3)c2C)cc1 | / | -1 | 7 | / | 8 | /
O=C(CSc1nnc(COc2cccc3cccnc23)o1)N1CCc2ccccc21 | -5 | 9 | -6 | 0 | -7 | 84*
CCN(CC)S(=O)(=O)c1ccc(C)c(NC(=O)CN2CCN(C)CC2)c1 | 33 | -3 | 6 | / | -4 | 65*
Cc1cc(C)cc(OCC(=O)Nc2ccccc2C(=O)N2CCOCC2)c1 | / | 2 | 1 | / | 1 | /
CC(=O)Nc1ccc(Cl)c(C(N)=O)c1 | 24 | 4 | -2 | -2 | -2 | 14
SMILES | Mcl1 Noxa PPI | GLD-1 RNA inh | Bcl-xL primary | Mcl-1 Bim block | MCL1-BIM inh | Mcl1-Bid inh
CCc1nc(C)ccc1OCC(=O)NCCCN(C)C | 32 | 8 | -3 | -3 | 0 | 55*
COc1cc2c(cc1OC)-c1cc(NC3CCCCCCC3)nc(=O)n1CC2 | 18 | -9 | 11 | 15 | 6 | 100*
COc1ccc(C(=O)NC(CO)c2nnc(SCc3ccc(Cl)c(Cl)c3)n2C)cc1 (stereo unspecified) | 0 | 1 | 4 | 41* | 3 | -3
CC(=O)c1ccc(NC(=O)CN2C(=O)NC3(CCc4ccccc43)C2=O)cc1 (stereo unspecified) | / | 1 | / | / | / | /
Nc1c2c(nc3ccccc13)CCCC2 | 51* | 3 | -4 | -2 | -2 | 8
COc1cccc(CNC(=O)COC(=O)c2nc(Cl)c(Cl)c(Cl)c2Cl)c1 | / | 6 | 0 | / | 2 | /
CCc1nnc(NC(=O)c2sc3nc4c(cc3c2N)CCCCCC4)s1 | 53* | 4 | 3 | -4 | -5 | 42
O=C(Nc1ccc(-c2nnn(CC(=O)N3CCN(C(=O)c4ccco4)CC3)n2)cc1)c1ccccc1F | 9 | 4 | 1 | -3 | 4 | -14
N#Cc1c(-c2ccncc2)c2c([nH]c1=S)CCCC2 | 39 | 3 | 8 | -6 | 1 | -77
COc1ccc(-c2[nH]ncc2/C=N/NC(=O)c2ccncc2)c(OC)c1 | / | 0 | -1 | / | 1 | /
Cc1cc(C)cc(OCC(=O)Nc2ccc(N3CCCC3)cc2)c1 | 67* | 4 | 3 | 9 | 12 | 5
CC(C)COC(=O)/C(C#N)=C/c1cn(Cc2ccccc2)c2ccccc12 | -1 | 0 | 6 | 40* | 5 | -17
COc1ccc(CNC(=O)CCS(=O)(=O)c2cc3c(cc2Cl)NC(=O)CO3)cc1 | / | 1 | 7 | / | 6 | /
O=C(COC(=O)C1CC1)Nc1ncc(C(F)(F)F)cc1Cl | -8 | 26 | 32* | 2 | 26 | -33
Nc1ccccc1NC(=O)c1ccccc1 | 3 | 0 | -2 | -3 | 0 | -25
CC(NC(=O)c1ccccc1)C(=O)OCC(=O)c1ccc(Br)cc1 (stereo unspecified) | / | -1 | 169* | / | 10 | /
Cc1cc2nc(-c3ccc(SCc4ccc(C(=O)O)cc4)nc3)[nH]c2cc1C | 76* | -2 | 10 | 4 | 1 | -62
Cc1ccc(C(=O)C2C(c3cccs3)NC(=O)NC2(O)C(F)(F)F)cc1 (stereo unspecified) | 12 | -1 | 7 | -3 | 2 | 63*
CN1C(=S)N(c2cccnc2)C(=O)/C1=C\c1ccc(N(C)C)cc1 | -17 | / | / | 0 | / | 83*
C=CCc1c(C)[nH]c2c(OC)cccc2c1=S | 60* | -5 | 12 | -1 | 8 | 26
CC(=O)N1CCc2cc(S(=O)(=O)NC(Cc3ccccc3)C(=O)NC3CCCCCC3)ccc21 (stereo unspecified) | 103* | 5 | 1 | -4 | 6 | 99*
Cc1nnc(SCC(=O)NC(=O)NCc2ccco2)n1Cc1ccccc1 | 53* | 8 | -5 | -3 | 8 | 2
N#Cc1c2ccc(O)cc2n2ccccc12 | 43 | 13 | 45* | 11 | 44* | -12
Cc1cc(=O)cc(C)n1-c1ccccc1N | / | 4 | 4 | / | 11 | /
